Data as given in PubChem BioAssay (NCATS).
Results filed as inconclusive are left out. Activity calls are given as the source filed them. The call rests on the fitted dose curve; in most records, active means well fitted curve in the direction sought with a large enough effect; inconclusive means small, poorly fitted or top-dose-only effect, or another doubt; inactive means no such curve, though single readings can be large; an effect the other way counts as inactive or inconclusive.

How the values were obtained:
[1] = Quantitative High-Throughput drug screen in 47 multiple myeloma cell lines against the NCATS MIPE library collection: OCIMY1_PLB cell viability assay (AID 1918979); further: nearly all actives have a fitted effect of over 35% in size; further: potency means the concentration at half of the fitted maximal effect;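 on viability: 100% = DMSO-only wells and 0% = cell-free media-only wells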
Procedure, shortened: (§1)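 Inhibition of viability over 48 h was scored by ATP content (CellTiter-Glo) in 500-cell wells. Zero and full viability were defined by media-only and DMSO-only wells.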

[2] = Quantitative High-Throughput drug screen in 47 multiple myeloma cell lines against the NCATS MIPE library collection: MM1S_ATCC cell viability assay (AID 1918980); further: nearly all actives have a fitted effect of over 45% in size; further: potency means the concentration at half of the fitted maximal effect
Procedure, shortened: as §1

[3] = Quantitative High-Throughput drug screen in 47 multiple myeloma cell lines against the NCATS MIPE library collection: MM1R_ATCC cell viability assay (AID 1918981); further: nearly all actives have a fitted effect of over 35% in size; further: potency means the concentration at half of the fitted maximal effect
Procedure, shortened: as §1

[4] = Quantitative High-Throughput drug screen in 47 multiple myeloma cell lines against the NCATS MIPE library collection: KMS28PE_JCRB cell viability assay (AID 1918983); further: nearly all actives have a fitted effect of over 35% in size; further: potency means the concentration at half of the fitted maximal effect
Procedure, shortened: as §1

[5] = Quantitative High-Throughput drug screen in 47 multiple myeloma cell lines against the NCATS MIPE library collection: OCIMY7_PLB cell viability assay (AID 1918987); settings: OCI-MY7 myeloma viability, CellTiter-Glo ATP, 48 h; viability (% of DMSO): at 45.8 µM (top of the series); further: potency means the concentration at half of the fitted maximal effect; nearly all actives have a fitted effect of over 65% in size
Procedure, shortened: as §1

[6] = Quantitative High-Throughput drug screen in 47 multiple myeloma cell lines against the NCATS MIPE library collection: OPM1_PLB cell viability assay (AID 1918989); further: nearly all actives have a fitted effect of over 40% in size; further: potency means the concentration at half of the fitted maximal effect
Procedure, shortened: as §1

[7] = Quantitative High-Throughput drug screen in 47 multiple myeloma cell lines against the NCATS MIPE library collection: SKMM1_PLB cell viability assay (AID 1919863); settings: SKMM1 myeloma viability, CellTiter-Glo ATP, 48 h; viability: stronger effect = lower value; further: nearly all actives have a fitted effect of over 35% in size; further: potency means the concentration at half of the fitted maximal effect
Procedure, shortened: as §1

[8] = Quantitative High-Throughput drug screen in 47 multiple myeloma cell lines against the NCATS MIPE library collection: U266_ATCC cell viability assay (AID 1919864); further: nearly all actives have a fitted effect of over 35% in size; further: potency means the concentration at half of the fitted maximal effect;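 on viability (% of DMSO control): 0% = media-only wells without cells and 100% = DMSO-only wells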
Procedure, shortened: as §1

[9] = Quantitative High-Throughput drug screen in 47 multiple myeloma cell lines against the NCATS MIPE library collection: XG6_PLB cell viability assay (AID 1919865); further: nearly all actives have a fitted effect of over 40% in size; further: potency means the concentration at half of the fitted maximal effect
Procedure, shortened: as §1

[10] = Quantitative High-Throughput drug screen in 47 multiple myeloma cell lines against the NCATS MIPE library collection: UTMC2_PLB cell viability assay (AID 1919868); settings: CellTiter-Glo ATP luminescence, 48 h; viability (% of DMSO control): at 45.8 µM (top of the series);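 further: 100% = DMSO-only wells and 0% = media-only wells without cells; nearly all actives have a fitted effect of over 55% in size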
Procedure, shortened: as §1

[11] = Quantitative High-Throughput drug screen in 47 multiple myeloma cell lines against the NCATS MIPE library collection: PE2_PLB cell viability assay (AID 1919869)
Procedure, shortened: as §1

[12] = Quantitative High-Throughput drug screen in 47 multiple myeloma cell lines against the NCATS MIPE library collection: RPMI8226_ATCC cell viability assay (AID 1919871); further: nearly all actives have a fitted effect of over 30% in size; further: potency means the concentration at half of the fitted maximal effect
Procedure, shortened: as §1

[13] = Quantitative High-Throughput drug screen in 47 multiple myeloma cell lines against the NCATS MIPE library collection: NCIH929_DSMZ cell viability assay (AID 1918978)
Procedure, shortened: as §1

[14] = Quantitative High-Throughput drug screen in 47 multiple myeloma cell lines against the NCATS MIPE library collection: OCIMY5_PLB cell viability assay (AID 1918988); further: nearly all actives have a fitted effect of over 65% in size; further: potency means the concentration at half of the fitted maximal effect
Procedure, shortened: as §1

[15] = Quantitative High-Throughput drug screen in 47 multiple myeloma cell lines against the NCATS MIPE library collection: XG1_PLB cell viability assay (AID 1919866); further: nearly all actives have a fitted effect of over 35% in size; further: potency means the concentration at half of the fitted maximal effect
Procedure, shortened: as §1

[16] = Quantitative High-Throughput drug screen in 47 multiple myeloma cell lines against the NCATS MIPE library collection: VP6_DJ cell viability assay (AID 1919867); further: potency means the concentration at half of the fitted maximal effect; nearly all actives have a fitted effect of over 40% in size
Procedure, shortened: as §1

[17] = Quantitative High-Throughput drug screen in 47 multiple myeloma cell lines against the NCATS MIPE library collection: LP1_DSMZ cell viability assay (AID 1918982); further: nearly all actives have a fitted effect of over 35% in size; further: potency means the concentration at half of the fitted maximal effect
Procedure, shortened: as §1

[18] = Quantitative High-Throughput drug screen in 47 multiple myeloma cell lines against the NCATS MIPE library collection: L363_DSMZ cell viability assay (AID 1918984); further: nearly all actives have a fitted effect of over 40% in size; further: potency means the concentration at half of the fitted maximal effect
Procedure, shortened: as §1

[19] = Quantitative High-Throughput drug screen in 47 multiple myeloma cell lines against the NCATS MIPE library collection: KMS34_JCRB cell viability assay (AID 1918985); further: nearly all actives have a fitted effect of over 40% in size; further: potency means the concentration at half of the fitted maximal effect
Procedure, shortened: as §1

[20] = Quantitative High-Throughput drug screen in 47 multiple myeloma cell lines against the NCATS MIPE library collection: PCM6_Riken cell viability assay (AID 1919870); further: nearly all actives have a fitted effect of over 30% in size; further: potency means the concentration at half of the fitted maximal effect
Procedure, shortened: as §1

COc1ccc(-n2c(C)c([N+](=O)[O-])c3ccc(O)cc32)cc1
active: Potency [2] 0.833 µM | Potency [3] 16.6 µM | Potency [5] 14.8 µM | Potency [7] 4.18 µM | Potency [11] 4.69 µM
inactive: Potency [1] | Potency [4] | Potency [6] | Potency [8] | Potency [9] | Potency [10] | Potency [12]

COc1ccc2c(Oc3ccc(NC(=O)c4c(C)n(CC(C)(C)O)n(-c5ccccc5)c4=O)cc3F)ccnc2c1
active: Potency [13] 20.9 µM | Potency [5] 16.6 µM | Potency [14] 23.5 µM | Potency [6] 18.7 µM | Potency [9] 20.9 µM | Potency [15] 14.8 µM | Potency [16] 11.8 µM | Potency [12] 23.5 µM

CCn1c(C(=O)N(C2CC2)C2CC2)cc2c3c(ncn3C)c(Nc3cc(C)n(C)n3)nc21
inactive: Potency [1] | Potency [2] | Potency [3] | Potency [17] | viability [7] 128%
active: Potency [5] 14.8 µM | Potency [6] 20.9 µM | Potency [9] 13.2 µM | Potency [11] 16.6 µM

O=C1NC(=O)C(=Cc2cccc(C(F)(F)F)c2)S1
active: Potency [14] 26.4 µM | Potency [7] 14.8 µM | Potency [9] 20.9 µM | Potency [15] 16.6 µM | Potency [12] 7.43 µM
inactive: Potency [1] | Potency [3] | Potency [17]

CCS(=O)(=O)N1CC(CC#N)(n2cc(-c3ncnc4[nH]ccc34)cn2)C1
inactive: Potency [1] | Potency [18]
active: Potency [2] 20.9 µM | Potency [19] 6.62 µM | Potency [5] 8.33 µM | Potency [14] 7.43 µM | Potency [6] 20.9 µM | Potency [8] 23.5 µM | Potency [9] 2.09 µM | Potency [15] 0.332 µM | Potency [20] 5.9 µM

Cn1cc(C=C2C(=O)Nc3cccnc32)c2ccccc21
inactive: Potency [1] | Potency [17] | Potency [4] | viability [7] 130% | Potency [15] | Potency [12]
active: Potency [6] 18.7 µM | Potency [16] 10.5 µM

CC[C@]1(O)C[C@@H]2CN(CCc3c([nH]c4ccccc34)[C@@](C(=O)OC)(c3cc4c(cc3OC)N(C=O)[C@@H]3C45CCN4CC=C[C@](CC)([C@H]45)[C@@H](OC(C)=O)[C@]3(O)C(=O)OC)C2)C1 (some centres not stated)
active: Potency [1] 26.4 µM | Potency [2] 18.7 µM | Potency [3] 20.9 µM | Potency [17] 20.9 µM | Potency [4] 23.5 µM | Potency [19] 23.5 µM | Potency [5] 9.35 µM | Potency [14] 20.9 µM | Potency [7] 20.9 µM | Potency [8] 23.5 µM | Potency [11] 16.6 µM
inactive: Potency [18]

C[C@H](NC(=O)c1sccc1OCc1ccc(Cl)cc1)c1ccccc1
active: Potency [1] 16.6 µM | Potency [2] 18.7 µM | Potency [4] 16.6 µM | Potency [14] 16.6 µM | Potency [7] 18.7 µM | Potency [11] 18.7 µM

NC(=O)c1cccc(-c2cc(Nc3ccc(OC(F)(F)F)cc3)ncn2)c1
active: Potency [18] 8.33 µM | Potency [5] 13.2 µM | Potency [6] 18.7 µM | Potency [9] 16.6 µM | Potency [16] 14.8 µM | Potency [11] 18.7 µM
inactive: Potency [1] | Potency [2] | Potency [12]

CC(C)[C@H](CO)Nc1nc(Nc2ccc(C(=O)O)c(Cl)c2)c2ncn(C(C)C)c2n1
active: Potency [13] 23.5 µM | Potency [4] 37.2 µM | Potency [5] 16.6 µM | Potency [6] 10.5 µM | Potency [16] 23.5 µM | Potency [11] 23.5 µM

COc1ccc2cc(-c3nc(-c4ccc(S(C)=O)cc4)[nH]c3-c3ccncc3)ccc2c1 (configuration not stated)
inactive: Potency [1] | Potency [4] | viability [7] 106%
active: Potency [14] 14.8 µM | Potency [6] 20.9 µM | Potency [15] 23.5 µM | Potency [11] 14.8 µM

COCCCCC(=NOCCN)c1ccc(C(F)(F)F)cc1
active: Potency [2] 16.6 µM | Potency [19] 3.72 µM | Potency [14] 23.5 µM | Potency [6] 23.5 µM | Potency [8] 16.6 µM | Potency [11] 18.7 µM
inactive: Potency [1] | Potency [18]

COc1cccc([C@@H](C)NCCCc2ccccc2Cl)c1
inactive: Potency [1] | Potency [3] | Potency [4] | Potency [19] | Potency [14] | Potency [6] | viability [7] 122% | Potency [12]

O=C(O)C=Cc1ccc(O)c(O)c1
active: Potency [1] 10.5 µM | Potency [2] 9.35 µM | Potency [3] 23.5 µM | Potency [4] 2.96 µM | Potency [18] 16.6 µM | Potency [5] 16.6 µM | Potency [14] 18.7 µM | Potency [6] 16.6 µM | Potency [7] 29.6 µM | Potency [8] 14.8 µM | Potency [11] 16.6 µM
inactive: Potency [10] | Potency [20]

O=C(Nc1cccc(Br)c1)c1cccc(S(=O)(=O)N2CCCCCC2)c1
active: Potency [1] 14.8 µM | Potency [3] 18.7 µM | Potency [17] 10.5 µM | Potency [4] 23.5 µM | Potency [18] 13.2 µM | Potency [14] 18.7 µM | Potency [9] 14.8 µM | Potency [15] 16.6 µM | Potency [16] 16.6 µM

CC#CCn1c(N2CCC[C@@H](N)C2)nc2c1c(=O)n(Cc1nc(C)c3ccccc3n1)c(=O)n2C
inactive: Potency [1] | Potency [3] | Potency [17] | Potency [4] | Potency [9] | Potency [20]
active: Potency [2] 20.9 µM | Potency [14] 26.4 µM

N[C@@]1(C(=O)O)CS(=O)(=O)[C@H]2[C@H](C(=O)O)[C@H]21
inactive: Potency [1] | Potency [19] | Potency [12]
active: Potency [2] 3.72 µM | Potency [8] 4.18 µM
